Screens: PubChem, several laboratories
HSF1 inh: HSF1 inhibition; NIH3T3-HGL HSE-luciferase, MG132-induced, luminescence 8 h; stronger effect = lower value; 300,000 tested, 0.77% active; activity change, negative = inhibition, % at 7.5 µM (by protocol);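 active = more than half of replicate wells show activity change below -50%, luminescence cut by over half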;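 note: luciferase reports HSF-1 transcriptional activity via heat shock element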
HSP90 refold inh: blocks HSP90-mediated luciferase refolding in reticulocyte lysate; Rabbit reticulocyte lysate, luciferase refolding luminescence, 3 h; inhibition, % at 5.6 µM; 290,000 tested, 0.91% active;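 active = inhibition above the screen-wide mean plus 3 SD, computed separately per campaign, cut at about 16% in these data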;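 note: inhibitors lower the luminescence because luciferase stays unfolded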
MPTP inh: permeability transition pore inhibition; AID 602449; 360,000 tested, 1.4% active; inhibition, % at 10 µM; isolated mouse mitochondria, Ca2+ swelling absorbance, 30 min;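 active = inhibition of 50% or more, scaled per plate between neutral and stimulator controls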
Platelet DG rel: modulates dense granule release in human platelets; human platelet-rich plasma, SFLLRN dense granule ATP release, luminescence; inhibition, %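 (compounds screened at 7.5 µM in platelet-rich plasma)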; 300,000 tested, 0.22% active; AID 1663;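 active = mean replicate score, as percent of positive control, at or above 50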
HSF-1 act: increases HSF-1 driven luciferase reporter signal; activation, % at 9 µM; NIH3T3-HGL HSF-1 luciferase reporter, MG132, 8 h; 100% = twice DMSO control signal; 300,000 tested, 1.7% active;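 active = mean replicate activation of at least 50% with a set share of replicates each reaching 50%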
dFosB act: activators of mouse delta FosB homodimer. P13346. purified delta FosB, TAMRA-CDK5 oligo fluorescence polarization; percent of positive-control signal above neutral wells. activation, % at 25 µM. 340,000 tested, 0.99% active. AID 493131;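 active = mean activation above about 17%, with every replicate also reaching it, limit read from the data, passing the limit was not always enough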
Target sequence (P13346 whole entry, looked up): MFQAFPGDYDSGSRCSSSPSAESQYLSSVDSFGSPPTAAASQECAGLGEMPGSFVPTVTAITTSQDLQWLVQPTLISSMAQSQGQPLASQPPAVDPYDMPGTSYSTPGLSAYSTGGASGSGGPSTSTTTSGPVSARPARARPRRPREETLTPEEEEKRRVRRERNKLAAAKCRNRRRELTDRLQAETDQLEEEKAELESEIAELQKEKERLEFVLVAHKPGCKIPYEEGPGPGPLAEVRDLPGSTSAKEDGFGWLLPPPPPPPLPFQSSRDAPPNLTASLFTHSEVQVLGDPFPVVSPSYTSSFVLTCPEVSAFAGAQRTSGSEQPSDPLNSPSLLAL
HSP90 confirm: confirmation of HSP90 inhibitors. shares compounds with HSP90 refold inh. inhibition, % at 5.9 µM. 2,300 tested, 64% active. rabbit reticulocyte lysate, luciferase refolding luminescence, 3 h; in the data active = inhibition above about 18%
FLuc counter: counter-screen for HSP90 inhibitors: inhibitors of firefly luciferase; shares compounds with HSP90 refold inh; purified native firefly luciferase, luminescence; inhibition, % at 5.9 µM; 2,300 tested, 48% active; AID 1847;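 active = inhibition above the mean inhibition of all tested sample wells plus 3 SD, cut at about 10% in these data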
Numbers stand for hits. Hits are enriched below; roughly 4.9% of the tested compounds scored in any of these assays.

What do the screens show for `Cc1cc(/C=C2\C(=N)N3N=C(c4ccco4)SC3=NC2=O)c(C)n1Cc1ccccc1`?
HSF1 inh: inactive; HSP90 refold inh: inactive; MPTP inh: inactive; Platelet DG rel: inactive; HSF-1 act: inactive; dFosB act: inactive

What do the screens show for `O=C(CN1C(=O)CCC1=O)Nc1cccc2c1C(=O)NC2=O`?
HSF1 inh: inactive; HSP90 refold inh: 21.4; MPTP inh: inactive; Platelet DG rel: inactive; HSF-1 act: inactive; dFosB act: inactive; HSP90 confirm: inactive; FLuc counter: inactive

Results for CC(=O)CSc1nnc(-c2ccc3c(c2)OCO3)o1 ?
HSF1 inh: inactive; HSP90 refold inh: 17.9; MPTP inh: inactive; Platelet DG rel: inactive; HSF-1 act: inactive; dFosB act: inactive; HSP90 confirm: 37.1; FLuc counter: inactive

Results for CC(=O)N(C)/C=C1\Sc2ccccc2C1=O ?
HSF1 inh: inactive; HSP90 refold inh: 35.7; MPTP inh: inactive; Platelet DG rel: inactive; HSF-1 act: inactive; dFosB act: inactive; HSP90 confirm: inactive; FLuc counter: inactive

Results for CC1(C)CC(=O)C(=Cc2cn(-c3ccccc3)nc2-c2ccc(Cl)cc2)C(=O)C1 ?
HSF1 inh: inconclusive; HSP90 refold inh: inactive; MPTP inh: inactive; Platelet DG rel: inactive; HSF-1 act: inactive; dFosB act: inactive

Results for CN(C)c1ccc(N=Cc2cccn2C)cc1 ?
HSF1 inh: inactive; HSP90 refold inh: 22.0; MPTP inh: inactive; Platelet DG rel: inactive; HSF-1 act: inactive; dFosB act: inactive; HSP90 confirm: inactive; FLuc counter: inactive

How did COc1cccc(/C=C2\CCc3ccccc3C2=O)c1 do in these assays?
HSF1 inh: inactive; HSP90 refold inh: inactive; MPTP inh: inactive; Platelet DG rel: inactive; HSF-1 act: inactive; dFosB act: inactive

How did CCOCCCNC(=S)N1CCN(CC)CC1 do in these assays?
HSF1 inh: inactive; HSP90 refold inh: inactive; MPTP inh: inactive; Platelet DG rel: inactive; HSF-1 act: inactive; dFosB act: inactive

How did CCN(c1ccccc1)c1cc2ccccc2c(=O)[nH]1 do in these assays?
HSF1 inh: inactive; HSP90 refold inh: 41.1; MPTP inh: inactive; Platelet DG rel: inactive; HSF-1 act: inactive; dFosB act: inactive; HSP90 confirm: inactive; FLuc counter: inactive

What do the screens show for `CCCCNC(=S)N1CCN(CC)CC1`?
HSF1 inh: inactive; HSP90 refold inh: 52.6; MPTP inh: inactive; Platelet DG rel: inactive; HSF-1 act: inactive; dFosB act: inactive; HSP90 confirm: inactive; FLuc counter: inactive

What do the screens show for `CCC(=O)Nc1cccc(-c2cc3ccccc3oc2=O)c1`?
HSF1 inh: inactive; HSP90 refold inh: 19.4; MPTP inh: inactive; Platelet DG rel: inactive; HSF-1 act: inactive; dFosB act: inactive; HSP90 confirm: 32.0; FLuc counter: 18.6

How did CCCC(=O)N1CCN(c2ccc(NC(=O)c3ccc(Br)o3)cc2)CC1 do in these assays?
HSF1 inh: inactive; HSP90 refold inh: inactive; MPTP inh: inactive; Platelet DG rel: inactive; HSF-1 act: inactive; dFosB act: inactive

Results for CCC(=O)N(C)/C=C1\Sc2ccccc2C1=O ?
HSF1 inh: inactive; HSP90 refold inh: 26.1; MPTP inh: inactive; Platelet DG rel: inactive; HSF-1 act: inactive; dFosB act: inactive; HSP90 confirm: inactive; FLuc counter: inactive

How did OC(COc1cccc2ccccc12)CN1CCN(c2ccccc2)CC1 (configuration not stated) do in these assays?
HSF1 inh: inactive; HSP90 refold inh: inactive; MPTP inh: inactive; Platelet DG rel: inactive; HSF-1 act: inactive; dFosB act: inactive; HSP90 confirm: inactive; FLuc counter: inactive

Results for Cc1cc(C(=O)CN2CCC(C)CC2)c(C)n1-c1ccccc1F ?
HSF1 inh: -72.8; HSP90 refold inh: 52.6; MPTP inh: inactive; Platelet DG rel: inactive; HSF-1 act: inactive; dFosB act: inactive; HSP90 confirm: 58.5; FLuc counter: 27.6

How did Cc1ccc(COC(=O)c2cc(S(=O)(=O)N3CCOCC3)ccc2C)cc1 do in these assays?
MPTP inh: inactive; dFosB act: inactive

How did O=C(O)c1cccc(NC(=S)N/N=C/c2ccccn2)c1 do in these assays?
HSF1 inh: inactive; HSP90 refold inh: 35.0; MPTP inh: inactive; Platelet DG rel: inactive; HSF-1 act: inactive; dFosB act: inactive; HSP90 confirm: 60.8; FLuc counter: 48.6

What do the screens show for `CCC(CC)C(=O)NCCc1cc2cc(C)c(C)cc2[nH]c1=O`?
HSF1 inh: inactive; HSP90 refold inh: inactive; MPTP inh: inactive; Platelet DG rel: inactive; HSF-1 act: inactive; dFosB act: inactive

Results for COc1ccc(/C=c2\s/c(=C/C(=O)c3ccc(C)cc3)[nH]c2=O)cc1OC ?
HSF1 inh: inactive; HSP90 refold inh: inactive; MPTP inh: inactive; Platelet DG rel: inactive; HSF-1 act: inactive; dFosB act: inactive

How did O=C(O)c1ccc(N/N=C/c2cc3ccccc3nc2Cl)cc1 do in these assays?
HSF1 inh: inactive; HSP90 refold inh: 27.7; MPTP inh: inactive; Platelet DG rel: inactive; HSF-1 act: inactive; dFosB act: inactive; HSP90 confirm: inactive; FLuc counter: inactive

What do the screens show for `Cc1nc(NC(=O)CSc2nnc(C3CC3)n2C)sc1C(=O)N(C)C`?
HSF1 inh: inactive; HSP90 refold inh: inactive; MPTP inh: inactive; Platelet DG rel: inactive; HSF-1 act: inactive; dFosB act: inactive

Results for Cc1ccc(-c2c[n+](CC(=O)Nc3nc(-c4ccc(F)cc4)cs3)c3n2CCC3)cc1 ?
HSF1 inh: inactive; HSP90 refold inh: 25.6; MPTP inh: inactive; Platelet DG rel: inactive; HSF-1 act: inactive; dFosB act: inconclusive; HSP90 confirm: 18.8; FLuc counter: inactive

Results for O=C(COC(=O)c1cccc2c1C(=O)c1ccccc1C2=O)NC1CCCCC1 ?
HSF1 inh: inactive; HSP90 refold inh: inactive; MPTP inh: inactive; Platelet DG rel: inactive; HSF-1 act: inactive; dFosB act: inactive

Results for CCC(C)(C)NC(=O)c1ccc2c(c1)N(CC(=O)N1CCCC1)C(=O)C(C)(C)O2 ?
HSF1 inh: inactive; HSP90 refold inh: inactive; MPTP inh: inactive; Platelet DG rel: inactive; HSF-1 act: inactive; dFosB act: inactive

Results for CCCCn1c(SC(C)C(N)=O)nc2cc(C(=O)OC)ccc2c1=O (configuration not stated) ?
HSF1 inh: inactive; HSP90 refold inh: 28.1; MPTP inh: inactive; Platelet DG rel: inactive; HSF-1 act: inactive; dFosB act: inactive; HSP90 confirm: inactive; FLuc counter: inactive

Results for CCN(CC)CCNC(=O)C1c2cc(OC)c(OC)cc2C(=O)N(C)C1c1cccs1 (configuration not stated) ?
HSF1 inh: inactive; HSP90 refold inh: inactive; MPTP inh: inactive; Platelet DG rel: inactive; HSF-1 act: inactive; dFosB act: inactive
